# Reference: the OligoGym collection
# What was measured:
# Experiment in all cases: pooled miR-30 sensor sort-seq; sequence = guide strand
# Conditions in all cases: shRNA
# SRSF11 = biological target: SRSF11
# SSR4 = biological target: SSR4
# ST6GAL2 = biological target: ST6GAL2
# STK32B = biological target: STK32B
# STX12 = biological target: STX12
# SULT1A2 = biological target: SULT1A2
# SYT2 = biological target: SYT2
# TAS1R2 = biological target: TAS1R2
# TBC1D10A = biological target: TBC1D10A
# TAS2R31 = biological target: TAS2R31
# TBC1D7 = biological target: TBC1D7
sequence,measurement,setting,value
TTTGTCTTTATCTTTCTTCTTC,sensor-assay potency score (higher = more potent),SRSF11,0.407
TCTCAGTGGAAATGACAGCGTC,sensor-assay potency score (higher = more potent),SSR4,-0.63
TCAGAAGTGGTGTAGTAGGAAG,sensor-assay potency score (higher = more potent),SSR4,-1.28
TTTATTCCCAACATCTTTCTCA,sensor-assay potency score (higher = more potent),ST6GAL2,0.384
TTTGGTTGAATCTTCTCTTTAG,sensor-assay potency score (higher = more potent),ST6GAL2,-0.877
TTCTGCTCCTTTCACTACCGTC,sensor-assay potency score (higher = more potent),STK32B,-0.907
TACCCTTCTCTGCACAGCCTGG,sensor-assay potency score (higher = more potent),STX12,-1.07
TTTTTGTCTAAAACTATGCATG,sensor-assay potency score (higher = more potent),STX12,-0.984
TTATTCTGGAGCCTCTTGGTCA,sensor-assay potency score (higher = more potent),SULT1A2,-0.61
TGAGGTCCACAGTCTCCTCTGG,sensor-assay potency score (higher = more potent),SULT1A2,-0.796
TATCTCATTGAATAACTTCTCC,sensor-assay potency score (higher = more potent),SYT2,-0.214
TTCATCTTCAGTGTGGTTGAGG,sensor-assay potency score (higher = more potent),TAS1R2,-0.161
TTCATATTCATCTTCAGTGTGG,sensor-assay potency score (higher = more potent),TAS1R2,0.0168
TCACAGAAGAACATGTCCCAGA,sensor-assay potency score (higher = more potent),TBC1D10A,-0.251
TTTTGTCCGTACAATCTCTTTC,sensor-assay potency score (higher = more potent),TAS2R31,-0.469
TAGCACACATCCACGATCTCAT,sensor-assay potency score (higher = more potent),TAS1R2,0.125
TAGAAGGTCATGCTGAGGGTGA,sensor-assay potency score (higher = more potent),TAS1R2,-0.126
TAGACCGCAGAGTACACGCTGT,sensor-assay potency score (higher = more potent),TAS1R2,-0.157
TAGGACCACTCGTTATTCGGGC,sensor-assay potency score (higher = more potent),TAS1R2,-0.986
AATAGAACCACTACCACACTGG,sensor-assay potency score (higher = more potent),TAS2R31,0.475
TTGATCTTCCAAGTCAAGTTTC,sensor-assay potency score (higher = more potent),TAS2R31,-0.849
TAGGCAGACATGAAGGTGCAGA,sensor-assay potency score (higher = more potent),TAS1R2,-0.389
TACAGTCGCATCTGAAAGGTAC,sensor-assay potency score (higher = more potent),TAS2R31,-0.71
ATAGGTGTCGCTGCTCACCAGC,sensor-assay potency score (higher = more potent),TAS1R2,-0.83
TTGCAGGTATAGCTCTGGCTGG,sensor-assay potency score (higher = more potent),TAS1R2,-1.05
TTCGACAGCTACAAAAACTAGG,sensor-assay potency score (higher = more potent),TBC1D7,-0.269
TTCTTTTCTTCAACTCCACGAA,sensor-assay potency score (higher = more potent),TBC1D7,-0.5
TTTCTCGCTGTAGTAGCCGGGC,sensor-assay potency score (higher = more potent),TBC1D10A,-0.648
TTCACAGAAGAACATGTCCCAG,sensor-assay potency score (higher = more potent),TBC1D10A,-0.889
TTCTGCTGTAACTTCACCTTGC,sensor-assay potency score (higher = more potent),TBC1D10A,0.827
